We go through 45 sequences from the supplement of paper PMC11417369.

± gives the standard deviation of the averaged measurements. Whole data set: some 25,000 sequences, median “ln(normalized median fluorescence intensity)” near 8.9, cut for the highest 2% near 10. The sample holds the highest values, similar sequences and a random draw of the others, so the mix is not that of the screen.

This assay concerns PfAP2-LT AP2 domain (GST-tagged). In words: gcPBM binding intensity (ln(normalized median fluorescence intensity)); higher = stronger DNA binding. Put shortly:
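An Agilent 4 × 180k array of primer-extended double-stranded 36-bp intergenic genomic probes, with negative controls, was incubated for 1 h with GST-tagged P. falciparum DNA-binding domains expressed in E. coli. Alexa488 anti-GST antibody detected bound protein, scanned at 488 nm. Binding intensity is the highest Masliner-normalised natural-log median intensity across replicate spots of either probe orientation.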
For “AAAATATATGAAAACAGTACATATAAAAATTAAAAA [XGTACX_site2594]”, the “gcPBM binding intensity (ln)” value was found to be 8.75 ± 0.64.

For “AAAAAAAACGCACATACACACACACCCATATATATA [CACACA_site9118]”, the “gcPBM binding intensity (ln)” value was found to be 10.13 ± 0.028.

Take “TTTAAATACAGACATACACACATACACGCACATATA [CACACA_site6400]”: the “gcPBM binding intensity (ln)” value was found to be 9.49 ± 0.37.

As for “TCATAGTATAGACACACACACACACGCATATAAATA [CACACA_site6915]”, the “gcPBM binding intensity (ln)” value stood at 9.92 ± 0.13.

For the sequence “AAAAATAAAAAAAACACACATACCTTATTTTTGTTC [CACACA_site2634]”, the “gcPBM binding intensity (ln)” value was found to be 8.98 ± 0.42.

On to “AAAAAAAAAATATACACACACATATAAATATAAATA [CACACA_site7574]”, for which the “gcPBM binding intensity (ln)” value was 9.34 ± 0.42.

For “AAAAAATCAAAACACACACACACACCCAAAAAAAAA [CACACA_site1444]”, the “gcPBM binding intensity (ln)” value worked out at 10.2 ± 0.37.

For the sequence “ACATTCTATACATACACACCCACACCCAAAAAAAAA [CACACA_site863]”, the “gcPBM binding intensity (ln)” value turned out to be 9.59 ± 0.042.

For the sequence “TACATACACAGACACACACACATATAAATATAAATA [CACACA_site7641]”, the “gcPBM binding intensity (ln)” value amounted to 9.78 ± 0.28.

For the sequence “ATATATTTAAATAAAAGTACGTAAAGGTATATTTAA [XGTACX_site8088]”, the “gcPBM binding intensity (ln)” value worked out at 8.88 ± 0.44.

As to “AAACGTGCGTATATGTGTACGCATATATATATATAT [XGTACX_site5252]”, the “gcPBM binding intensity (ln)” value was 10.2 ± 0.34.

“TATAGATGTGGTTTATGTACATACTATAAAAAATCA [XGTACX_site1400]”: the “gcPBM binding intensity (ln)” value was 8.7 ± 0.49.

With “TTAAACTTGAAACACACACACACACCGATATAAAAA [CACACA_site4578]”, the “gcPBM binding intensity (ln)” value stood at 10.06 ± 0.085.

“GTTCATAAATTAAACACACACACACCCCTGGATACC [CACACA_site3331]”: the “gcPBM binding intensity (ln)” value was 10.13 ± 0.085.

With “CAAAGACACAAACACACACACACATACATACATACA [CACACA_site453]”, the “gcPBM binding intensity (ln)” value amounted to 10.3 ± 0.42.

In the case of “AAGAAGCATAAATGTACACACATATTTATATATTAA [CACACA_site1332]”, the “gcPBM binding intensity (ln)” value was 9.01 ± 0.43.

In the case of “AGAACCATATATAAATGTACATGTTAATATGAATAA [XGTACX_site130]”, the “gcPBM binding intensity (ln)” value was found to be 8.93 ± 0.42.

Regarding “TATATACACCCACATACACACAAATAAAAAAACACC [CACACA_site3414]”, the “gcPBM binding intensity (ln)” value is 9.64 ± 0.31.

Consider “GAATAAATTGTATTGTGTACATATAAAAGCATCTAA [XGTACX_site8271]”, for which the “gcPBM binding intensity (ln)” value is 8.8 ± 0.4.

Turning to “TATAAAAGTAGACACACACACATATAAATATAAATA [CACACA_site6567]”, the “gcPBM binding intensity (ln)” value came out at 9.66 ± 0.27.

“AAACATAAGAGACACACACACATATATAAATAAATA [CACACA_site7674]”: the “gcPBM binding intensity (ln)” value stood at 9.79 ± 0.38.

With “AAATAAATGAAACACACACACACAAAAAAAAAAAAC [CACACA_site2625]”, the “gcPBM binding intensity (ln)” value was 10.2 ± 0.28.

Regarding “CACACGCACGAACACACACACACACGCATATAAATA [CACACA_site6302]”, the “gcPBM binding intensity (ln)” value is 10.2 ± 0.3.

Regarding “TTATCTCTACAAAGTGCACACACGTAAAAACATATA [CACACA_site3957]”, the “gcPBM binding intensity (ln)” value is 9.09 ± 0.35.

With “GATAAAATAGGACCATATTCTTTAAAACGATAAAAT [XGTACX_negctrl_site405]”, the “gcPBM binding intensity (ln)” value was determined as 8.73 ± 0.51.

As to “TAGATACAGAAACACACACACACATACATATATACA [CACACA_site3437]”, the “gcPBM binding intensity (ln)” value amounted to 9.97 ± 0.24.

Turning to “TACAGATACGGACACACACACACACCCAGACAAAAA [CACACA_site4432]”, the “gcPBM binding intensity (ln)” value turned out to be 10.2 ± 0.46.

“AAACATAAGAAACACACACACATATATATATATATA [CACACA_site3642]”: the “gcPBM binding intensity (ln)” value was found to be 10.32 ± 0.064.

As to “TACTAAGAAGTATTTACACACCAACAAGGCGAAAAA [CACACA_site2944]”, the “gcPBM binding intensity (ln)” value worked out at 8.88 ± 0.44.

As to “AAAAAAAAAAAACATACACACATACATACAGATATA [CACACA_site4681]”, the “gcPBM binding intensity (ln)” value was 9.32 ± 0.36.

In the case of “TAAAAGGGGATATATGAACACACAAAAAAAAAATAT [CACACA_site8940]”, the “gcPBM binding intensity (ln)” value came to 9.04 ± 0.64.

As for “GTGTATTTATGTTATACACACAAAAATATTTTGTAT [CACACA_site4305]”, the “gcPBM binding intensity (ln)” value worked out at 9.01 ± 0.33.

For the sequence “AACAAAAAAACAAACACACACACACCCATATATATA [CACACA_site3652]”, the “gcPBM binding intensity (ln)” value turned out to be 10.03 ± 0.042.

As for “ATAATACCCAAGCACACACACACACCGATATATATA [CACACA_site8344]”, the “gcPBM binding intensity (ln)” value was 10.4 ± 0.2.

For “AGTTTGTCAATCAACACACACCTATTTATTATAGAT [CACACA_site7777]”, the “gcPBM binding intensity (ln)” value was determined as 9.1 ± 0.37.

In the case of “CTAAAATACAGACACACACACACATATATATATATA [CACACA_site4150]”, the “gcPBM binding intensity (ln)” value is 10.07 ± 0.021.

For “AATATAATATAAGGATCACACACAAACACCCATATA [CACACA_site8084]”, the “gcPBM binding intensity (ln)” value was 9.77 ± 0.2.

Regarding “ATTTTGATGATGTATGCACACATTGAAAATGAGAAA [CACACA_site2916]”, the “gcPBM binding intensity (ln)” value came to 8.97 ± 0.57.

With “TAAAAGTTAATATAAACACACAAAAATTAATAAATA [CACACA_site6316]”, the “gcPBM binding intensity (ln)” value was found to be 8.73 ± 0.45.

In the case of “TCAAAGCACACATACACACACATATAGATTTATATA [CACACA_site6272]”, the “gcPBM binding intensity (ln)” value amounted to 9.73 ± 0.16.

“TGTTTTTTATATTACTGTACATGTTTTGGAATAATA [XGTACX_site4716]”: the “gcPBM binding intensity (ln)” value came to 8.75 ± 0.4.

On to “AGAGAGAGAAATACAAGTACATGTGAAACCAATCTA [XGTACX_site2767]”, for which the “gcPBM binding intensity (ln)” value is 9.04 ± 0.46.

Regarding “ATAAAAAAAAGACACACACACATATATATATATATA [CACACA_site3073]”, the “gcPBM binding intensity (ln)” value was 10.2 ± 0.18.

For “ATATATATATATATATGTACATATACACATGTGTGC [XGTACX_site168]”, the “gcPBM binding intensity (ln)” value stood at 10.14 ± 0.099.

For “TATATTTATAAGTGTACACATTATATAAATCCCTAT [CACACA_site6122]”, the “gcPBM binding intensity (ln)” value was found to be 8.65 ± 0.42.
